The whole screen tested about 310,000 compounds, of which about 14,000 (4.5%) showed an effect of 50% or more. Effects have a minus sign here. Many of the other results were omitted from the sample, so strong results are more common in it than they were.
These molecules were tested against human ether-à-go-go-related gene (hERG) potassium channel (human, UniProt Q12809) (assay: primary screen, population patch clamp on CHO cells stably expressing hERG; higher = less effect of the substance).
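Also: peak tail current of the secondary pulse compared with the same well before compound.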

Sequence of human ether-à-go-go-related gene (hERG) potassium channel (Q12809 whole entry, looked up): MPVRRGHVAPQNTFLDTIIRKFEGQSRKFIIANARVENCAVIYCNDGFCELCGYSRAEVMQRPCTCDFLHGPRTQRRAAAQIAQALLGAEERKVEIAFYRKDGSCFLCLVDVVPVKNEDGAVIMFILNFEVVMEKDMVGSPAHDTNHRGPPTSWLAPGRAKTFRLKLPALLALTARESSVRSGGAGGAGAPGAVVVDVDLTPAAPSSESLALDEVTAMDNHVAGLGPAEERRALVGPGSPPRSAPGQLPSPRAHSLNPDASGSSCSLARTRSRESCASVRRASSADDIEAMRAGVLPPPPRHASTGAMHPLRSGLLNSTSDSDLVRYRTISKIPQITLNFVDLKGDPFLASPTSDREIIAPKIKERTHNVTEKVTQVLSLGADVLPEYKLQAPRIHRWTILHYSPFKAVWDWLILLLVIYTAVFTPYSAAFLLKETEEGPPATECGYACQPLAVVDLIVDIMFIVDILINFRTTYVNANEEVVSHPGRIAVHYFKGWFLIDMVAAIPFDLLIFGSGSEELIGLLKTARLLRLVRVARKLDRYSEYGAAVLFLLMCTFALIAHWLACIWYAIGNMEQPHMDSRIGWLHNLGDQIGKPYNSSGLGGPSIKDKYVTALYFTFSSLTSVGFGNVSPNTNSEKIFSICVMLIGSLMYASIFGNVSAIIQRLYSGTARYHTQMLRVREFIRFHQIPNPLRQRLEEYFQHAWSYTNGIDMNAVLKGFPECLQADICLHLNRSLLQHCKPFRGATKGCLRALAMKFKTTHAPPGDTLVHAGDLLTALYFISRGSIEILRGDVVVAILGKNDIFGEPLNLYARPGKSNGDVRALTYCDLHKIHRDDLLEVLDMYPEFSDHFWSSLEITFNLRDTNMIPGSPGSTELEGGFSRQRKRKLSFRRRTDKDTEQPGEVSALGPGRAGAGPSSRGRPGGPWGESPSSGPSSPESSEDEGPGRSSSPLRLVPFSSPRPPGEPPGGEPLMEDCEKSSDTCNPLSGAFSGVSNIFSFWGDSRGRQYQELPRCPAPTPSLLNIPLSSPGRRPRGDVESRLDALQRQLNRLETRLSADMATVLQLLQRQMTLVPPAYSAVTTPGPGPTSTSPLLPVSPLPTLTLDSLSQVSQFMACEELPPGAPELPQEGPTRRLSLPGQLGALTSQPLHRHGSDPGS

Row | Structure (SMILES) | hERG current change (%, negative = inhibition) at 10uM
1 | O=C(c1cc(COc2cccc(C(F)(F)F)c2)on1)N1CCC(c2ccccc2)CC1 | 6.79%
2 | O=C(CN(Cc1ccc(Cl)cc1)C(=O)c1csnn1)NCc1ccc(F)cc1 | -66.6%
3 | CC12CCC(C(=O)NCCN3CCCCC3)(CC1=O)C2(C)C (centres unmarked) | -2.12%
4 | COc1ccc(C)cc1S(=O)(=O)N(CC(=O)N1CCOCC1)c1cc(C)cc(C)c1 | -77.4%
5 | CCNc1c(NS(=O)(=O)c2ccc(OC)cc2)c(=O)oc2ccccc12 | -24.3%
6 | Cc1ccc2c(c1)c1ncnc(N3CCN(c4ccccc4)CC3)c1n2C | -12.3%
7 | CC1CCN(c2nc3ccccc3nc2C(C#N)C(=O)NC2CCCCC2)CC1 (centres unmarked) | 10.1%
8 | COc1cc2ccccc2cc1C(=O)N1CCCCC1 | -0.827%
9 | CCN1C(=O)[C@H]2[C@@H](c3ccc(Cl)cc3)N3C(=O)CN(CCOC)C(=O)[C@@]3(C)[C@H]2C1=O | 3.18%
10 | CCCCC1=CC2=CC(=O)C(C)(OC(=O)CC)C(=O)C2=CN1c1ccc(OC)cc1 (centres unmarked) | -13%
11 | O=C1CCCN1CN(C(=O)c1ccc2c(c1)OCO2)c1cccc(Cl)c1 | -7.64%
12 | COc1ccc(Nc2nc(NCCN3CCOCC3)nc(Nc3ccc(OC)cc3)n2)cc1 | -78.2%
13 | O=C(c1ccccc1O)N1CCOCC1 | 3.51%
14 | COc1ccc(C2c3ccc(O)cc3Oc3ncn(Cc4ccco4)c(=N)c32)cc1OC (centres unmarked) | -74.4%
15 | Cc1cc(C)cc(N(CC(=O)N2CCC(C)CC2)S(=O)(=O)c2ccccc2)c1 | -70.3%
16 | COc1ccc(OCCNC(=O)/C=C/c2ccc([N+](=O)[O-])cc2)cc1 | -64.7%
17 | CN(C)CCCN(C(=O)CCc1ccccc1)c1nc2ccc(F)cc2s1.Cl | -70.1%
18 | CC1CCCN(CCCNC(=O)C2CC(=O)N(c3ccc(F)c(Cl)c3)C2)C1 (centres unmarked) | -37.9%
19 | CCOc1cc(-c2nc(C)c(C(C)=O)n2O)ccc1OCC(=O)Nc1ccccc1 | -0.49%
20 | Cc1c(C(C)(C)O)[nH]c2ccc(C#N)cc12 | 26.4%
21 | CN(C)CCCN(C(=O)c1ccc(Cl)s1)c1nc2cc3c(cc2s1)OCO3 | -69%
22 | Cn1c(=O)n(CCOc2ccc(Cl)cc2Cl)c2ccccc21 | -2.26%
23 | Cc1nc(N2CCN(c3ccccn3)CC2)c2c(C)c(C(=O)Nc3ccc(Cl)cc3)sc2n1 | -7.01%

Row | Structure (SMILES) | hERG current change (%, negative = inhibition) at 10uM
24 | COc1ccc(C(=O)N/N=C/c2ccc(OC)c(COc3ccccc3)c2)cc1 | -26.1%
25 | CN(Cc1ccccc1F)C(=O)c1ccc(NS(=O)(=O)c2ccc3[nH]c(=O)[nH]c3c2)cc1 | 6.14%
26 | Cc1ccc(C(=O)Nc2ccc(Br)c(C(F)(F)F)c2)cc1 | 4.38%
27 | O=C1C=C(N2CCN(C(=O)c3ccccc3)CC2)C2(CCCCC2)O1 | -10.3%
28 | CCCCNC(=O)CCCCCNS(=O)(=O)c1ccc(OC)cc1 | 13.8%
29 | CCOC(=O)c1ccc2nc(C)cc(Nc3cccc(C(=O)O)c3)c2c1 | 5.41%
30 | CN(C)C(=O)c1cc(C(=O)c2ccc(F)cc2Cl)c[nH]1 | 11.4%
31 | CS(=O)(=O)N1CCN(C(=O)Cc2ccc(Br)cc2)CC1 | -1.44%
32 | O=C(O)c1ccc(-c2ccc(OS(=O)(=O)c3ccccc3F)cc2)cc1 | 9.84%
33 | CC(C)N(O)C(=O)NC(C)(C)C | 11.5%
34 | O=C(O)CN1C(=O)/C(=C\c2cc(Br)ccc2OCc2ccc(Cl)cc2)SC1=S | 15.2%
35 | O=C(O)C(=O)O.O=C(c1cccs1)N1CCN(Cc2ccncc2)CC1 | -5.94%
36 | CCCCOc1cccc(C(=O)N(Cc2ccccc2)C2CCS(=O)(=O)C2)c1 (centres unmarked) | -14.2%
37 | O=C(Nc1ccc(Cl)c(Cl)c1)Nc1ccccn1 | 2.95%
38 | NCC(c1ccccc1Cl)c1c[nH]c2ccccc12 (centres unmarked) | 12.8%
39 | O=C(Oc1c(-c2ccccc2)c(=O)n2c3c(cccc13)CC2)c1ccccc1 | -9.09%
40 | Cc1cc(NC(=O)CN2C(=O)NC(c3ccccc3)(c3ccc(C)c(C)c3)C2=O)no1 (centres unmarked) | -48.5%
41 | Cc1cn2c(-c3ccc(Cl)cc3)nnc2s1 | -33.3%
42 | C/C(=N\NC(=O)c1csc(C)c1C)c1ccc(Cl)s1 | -0.674%
43 | CCOC(=O)COn1c(=O)c(=O)n(OC)c2ccccc21 | 17.8%
44 | COC(=O)c1ccc(CN2CCC(Oc3ccc(C(=O)N4CCCCC4)cc3)CC2)cc1 | -51.7%
45 | COc1ccc2ccccc2c1/C=N/N1C(=O)CSC1=S | 16.7%
46 | Cl.Clc1ccc(CN2C3=NCCN3c3ccccc32)cc1 | -69.5%

Row | Structure (SMILES) | hERG current change (%, negative = inhibition) at 10uM
47 | COC(=O)C1=C(C)N(CC2CC2)C(=NCc2cccc(Cl)c2)N[C@H]1c1ccccc1 | -72.3%
48 | O=C(N/C(=C\c1cccs1)C(=O)N1CCOCC1)c1ccco1 | 0.17%
49 | Cc1ccc2[nH]cc(CCNS(=O)(=O)c3ccc(F)cc3)c2c1 | -4.39%
50 | CN(C)CCCNc1ncnc2c1cnn2-c1ccccc1 | -22.8%
51 | O=C(CNC(=O)c1ccccc1F)N/N=C/c1cc(Br)ccc1OCc1ccccc1 | -3.96%
52 | CN(C)CCCNC(=O)c1ccc(-c2ccccc2)cc1 | -36.7%
53 | COc1cc(C#N)ccc1OCC(=O)NCCC1=CCCCC1 | -13.2%
54 | O=C(Nc1cccc(OCC(=O)N2CCOCC2)c1)c1cccc([N+](=O)[O-])c1 | 25.9%
55 | COc1ccc(Cl)cc1NC(=S)N1CCN(c2ncccn2)CC1 | 13.6%
56 | COc1ccccc1CN1CCc2c([nH]c3ccccc23)C1 | -23%
57 | Cc1ccccc1NC(=O)N1CCC(C(=O)c2ccc(F)cc2)CC1 | -16.3%
58 | O=C(CSc1nnc(-c2ccco2)o1)NC(=O)Cc1ccccc1 | -5.31%
59 | COc1ccc(O[C@H]2C=C[C@@H](c3ccccc3)O[C@@H]2CO/N=C(\C)CCN2CCc3nc(-c4ccccc4)c(-c4ccccc4)cc3C2)cc1 | 6.94%
60 | CN(C)CCNC(=S)Nc1ccc(F)c(F)c1F | 22.3%
61 | CCc1ccc(Nc2n[n+](-c3ccccc3)c(-c3cccc(Cl)c3Cl)s2)cc1.[Cl-] | -1.43%
62 | O=C(NC1CCN(Cc2ccccc2)C1)c1cc(COc2ccc(F)cc2F)on1 (centres unmarked) | -64.2%
63 | O=C(c1cccc(S(=O)(=O)Nc2ccccc2F)c1)N1CCN(c2ccccc2F)CC1 | -21.5%
64 | O=C(Cc1cccs1)N1CCN(c2ccc([N+](=O)[O-])cc2)CC1 | -66.1%
65 | CC(=C1C(=O)c2ccccc2C1=O)N1CCN(Cc2ccccc2)CC1 | -26.6%
66 | O=C(O)/C=C/c1ccc([N+](=O)[O-])o1 | 22.2%
67 | CC(NC(=O)CSc1nc(=O)cc(N)n1CCc1ccccc1)c1ccccc1 (centres unmarked) | 1.91%
68 | COc1ccc(S(=O)(=O)N2CCCCCC2)cc1NC(=O)CN1C(=O)NC(C)(c2ccc(C)cc2)C1=O (centres unmarked) | -12.8%
69 | CCOC(=O)c1c(C)[nH]c(C(=O)COC(=O)c2ccccn2)c1C | -17%

Row | Structure (SMILES) | hERG current change (%, negative = inhibition) at 10uM
70 | O=C(Cc1csc(NC(=O)Nc2cccc(Cl)c2)n1)NCc1cccnc1 | -53.8%
71 | CCOc1nc(NCCN2CCOCC2)nc(NC(C)C)n1 | -9.84%
72 | N#Cc1cnn2c(C(F)(F)F)c3c(nc12)CCCC3 | -5.18%
73 | COc1ccccc1N(C)S(=O)(=O)c1ccc(C(=O)NCC2CCCCC2)cc1 | -3.05%
74 | C=CCNC(=O)C1CCN(c2cc(C)nc(-c3ccccc3)n2)CC1 | -58.2%
75 | C/C(CC(=O)Nc1ccccc1)=N\NC(=O)COc1ccc(C)cc1Br | 2.14%
76 | Cc1[nH]c2ccccc2c1/C=N/NC(=O)CNC(=O)c1ccccc1 | -9.38%
77 | COc1ccccc1CCC(=O)Nc1ccc(S(=O)(=O)Nc2cc(C)nc(C)n2)cc1 | 12%
78 | C/C(=C\C(=O)c1cccnc1)Nc1ccc(C)c(C)c1 | -20%
79 | CCc1noc(C)c1C(=O)OCC(=O)N(CC)c1c(N)n(Cc2ccccc2)c(=O)[nH]c1=O | 10.9%
80 | c1ccc(CNc2nc(NCc3ccco3)nc(N3CCOCC3)n2)cc1 | -28.5%
81 | O=C1NCN(c2ccccc2)C12CCN(CCCC(c1ccc(F)cc1)c1ccc(F)cc1)CC2 | -75.8%
82 | CCOC(=O)N1CCN(c2nnnn2-c2ccccc2)CC1 | -0.913%
83 | Cc1ccc(Oc2ncc(CN3CCOCC3)s2)cc1 | 3.3%
84 | CCOC(=O)C1(Cc2ccc(Cl)cc2)CCN(Cc2cnc(N)nc2)CC1 | -74.7%
85 | COC(=O)C1=C(C)N(Cc2ccccc2)C(=NCc2cc(OC)c(OC)c(OC)c2)N[C@H]1c1ccccc1 | -27.8%
86 | O=C(CSc1nnc(COc2cccc3ccccc23)o1)N1CCN(C(=O)c2ccco2)CC1 | -65.1%
87 | CCN1CCN(Cc2ccc(NC(=O)c3ccc(C)c(NC(=O)c4csc(-c5ccncc5)n4)c3)cc2C(F)(F)F)CC1 | 7.22%
88 | COc1ccccc1NC(=O)CSc1nc2nccnc2c(=O)n1Cc1cccs1 | -69.9%
89 | CCCc1nc(N2CCCC2)c(C#N)c2c1CCCC2 | 4.06%
90 | O=C(Nc1ccccc1)NC1(C(=O)N2CCN(C(=O)c3ccco3)CC2)CCCCC1 | 0.526%
91 | CCCN(CC(=O)Nc1ccc(Cl)cc1Cl)C(=O)CC(NC(C)=O)c1ccccc1 (centres unmarked) | 0.715%
92 | CCCCCCCCCCCCCCCC[N+](C)(C)CCN(Cc1ccc(OC)cc1)c1ncccn1.[Br-] | -75%

From article PMC4336329 (PLoS ONE, 2015)
